Compound activity from PubChem.
Only some compounds are listed: those with a hit (about 2.3% of all), similar ones and a draw of the others.
AMA1 RON2 block = disrupts binding of P. falciparum AMA1 to RON2 | AlphaScreen AMA1-biotinylated RON2 peptide binding | Potency, µM (top dose mostly 58.2 µM), for the others: at the highest dose activity change, negative = inhibition, hits mostly inhibitors | 360,000 compounds, 0.2% hits;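 note: 0% = vehicle wells and -100% = peptide control; nearly all actives have a fitted effect of over 45% in size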
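AMA1 (3D7) with his tag at 25 nM final met compounds first, then biotinylated RON2 peptide at 25 nM; detection used donor plus acceptor beads, 10 µg/mL apiece, read by AlphaScreen after 30 min at room temperature.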
AmpC detergent = AmpC beta-lactamase inhibition with detergent present; 370,000 compounds, 0.041% hits; P00811; AmpC hydrolysis of nitrocefin, absorbance 480 nm, 0.01% Triton; Potency, µM (series often up to 114 µM), for inactives: top-dose activity change, negative = inhibition, most hits filed as inhibitors;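 note: 0% = no-compound wells and -100% = no-enzyme wells; nearly all actives have a fitted effect of over 25% in size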
Target sequence (P00811 whole entry, looked up): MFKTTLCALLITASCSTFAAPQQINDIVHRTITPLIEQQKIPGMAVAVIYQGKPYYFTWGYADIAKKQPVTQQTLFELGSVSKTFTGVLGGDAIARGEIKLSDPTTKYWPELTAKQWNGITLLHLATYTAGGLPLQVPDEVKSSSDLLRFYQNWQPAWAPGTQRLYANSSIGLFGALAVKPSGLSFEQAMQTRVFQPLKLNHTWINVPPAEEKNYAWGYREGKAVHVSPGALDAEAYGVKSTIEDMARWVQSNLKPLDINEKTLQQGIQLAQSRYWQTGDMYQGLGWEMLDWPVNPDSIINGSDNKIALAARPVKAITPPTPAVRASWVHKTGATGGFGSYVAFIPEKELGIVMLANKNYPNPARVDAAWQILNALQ
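20 mM phosphate pH 7.0 + 0.01% (detergent screen) or 0.0001% Triton X-100; 5.3 nM AmpC reagent; cpd preinc 15 min RT; nitrocefin (800 uM stock) to start; A480 q20 s × 4 min; Activity was normalised to no-enzyme and no-compound control wells.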
Marburg entry inh = inhibitors of Marburg virus binding or cell entry. Marburg virus pseudotyped entry inhibition, cell reporter. Potency, µM (doses to about 37.8 µM), for inactives: at the top dose activity change, negative = inhibition, most hits filed as inhibitors. 300,000 compounds, 1.8% hits; calls by dose curve; tested in HEK293 cells
Lassa entry inh = Lassa virus entry inhibition. Lassa virus pseudotype entry inhibition, cell reporter. 300,000 compounds, 1.2% hits. Potency, µM (titrated, usually from 37.9 µM), for inactives: at the highest dose activity change, negative = inhibition, hits mostly inhibitors; calls by dose curve; tested in HEK293 cells; note: nearly all actives have a fitted effect of over 50% in size
AmpC inh no detg = blocks E. coli AmpC beta-lactamase in detergent-free assay; AID 485341; Potency, µM (top dose mostly 57.1 µM), without a hit: top-dose activity change, negative = inhibition, hits mostly inhibitors; AmpC nitrocefin hydrolysis, absorbance 480 nm, 0.0001% Triton; 330,000 compounds, 0.52% hits;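 note: plate controls were no compound for no effect and no enzyme for full effect; nearly all actives have a fitted effect of over 20% in size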
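AmpC (5.3 nM in the dispensed reagent) in 20 mM phosphate pH 7.0 with 0.01% (detergent screen) or 0.0001% Triton X-100 was preincubated with compounds for 15 min at room temperature. Nitrocefin was then added from an 800 uM solution, and hydrolysis was followed at 480 nm.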
* marks the source's active call; other numbers are inactive results; ? = inconclusive; nt = not tested or not shown; ! = not active in a repeat; [ ] = remark or other dose. Unless noted, calls come from the whole dose curve; as a rule, active = well fitted curve in the direction sought with a large enough effect; inconclusive = small, poorly fitted or top-dose-only effect, or another doubt; inactive = no such curve, though single readings can be large; an effect the other way counts as inactive or inconclusive. Unless noted, % is set by controls: 0 for no effect and ±100 for the full control effect; potency is the fitted concentration of half-maximal effect.

SMILES	AMA1 RON2 block	AmpC detergent	Marburg entry inh	Lassa entry inh	AmpC inh no detg
C=CCNc1nnc(S[C@@H]2CC(=O)N(c3ccc(OC)cc3)C2=O)s1	nt	nt	-8%	nt	nt
COc1cccc(-n2nnc3c(=O)n(Cc4ccc(C)cc4)cnc32)c1	4%	-13%	?	4.1µM*	-14%
COC(=O)C1(C)Nc2ccccc2C(=O)N1c1ccccc1C (stereo not given)	-1%	?	nt	nt	1µM*
O=C(C1=C(C(=O)N(C2CCCCC2)C2CCCCC2)CCCC1)N1CCCCC1	nt	nt	-9%	nt	nt
CCOC(=O)c1c(NC(=O)C(C)OC(=O)c2ccc(NC(=O)CC#N)cc2)sc2c1CCCC2 (stereo not given)	-1%	-13%	-11%	?	28µM*
COc1cc(OC)c(-c2c3cc(O)c(=O)cc-3oc3cc(O)c(O)cc23)cc1OC	7.9µM*	?	4.6µM*!	-27%	-17%
COc1ccc(-c2nc(-c3ccncc3)no2)cc1	-2%	3%	nt	nt	2%
CCN1/C(=C/c2ccc3cc(C)ccc3[n+]2CC)Sc2cc(C)c(C)cc21	-21%	1%	?	2µM*	-11%
COCCNC(=S)NC1CC2CCCC(C1)N2Cc1cccs1 (stereo not given)	-7%	?	?	-16%	-22%
COc1ccc(N2C(=O)[C@@H]3[C@@H](C2=O)[C@@H]2C=C[C@H]3C23CC3)c(OC)c1	nt	nt	14%[46.1 µM]	nt	nt
CCN1C(=NCCCCO)N[C@@H](CCc2ccccc2)[C@H](C(=O)OC)[C@H]1C	nt	nt	9%[14.2 µM]	?	nt
CN(C)c1ccc(N=Cc2cccn2C)cc1	22µM*	-3%	?	6.3µM*	2%
CCCOC(=O)C1C2C=CC3(CN(c4ccc(Cl)c(F)c4)C(=O)C13)O2 (stereo not given)	9%	5%	nt	nt	7.1µM*
CNC(=O)c1nnsc1S(=O)(=O)c1ccc(Cl)cc1	9%	?	2.8µM*	?	?
O=C1C(C(=O)N(c2ccccc2)C2CCCCC2)C=NC2SCCN12 (stereo not given)	nt	nt	16%	nt	nt
N#CC(C#N)=C1NC2(CCCCC2)Cc2ccccc21	-11%	6%	nt	nt	-24%
CN1/C(=C\C(=O)c2cccc(S(=O)(=O)N3CCCCC3)c2)C(C)(C)c2ccccc21	11%	0%	-6%	-11%	-31%
O=C(c1cc(-c2ccc(Cl)cc2)on1)N1CCOCC1	1%	?	?	9.2µM*	-15%
O=C(CSc1nnc(-c2c[nH]c3ccccc23)o1)N(Cc1ccccc1)c1ccc(F)cc1	-9%	-4%	18µM*	?	-10%
O=C(Nc1ccc(NC(=O)C2CC2)nc1)c1ccccn1	73%	-14%	?	?	-10%
Cn1c2ccccc2c2cc(/C=N/NC(=O)c3cc(O)ccc3O)ccc21	-28%	-1%	-8%	?	-57%
COc1c(C)cc(C(=O)C2CCCN(C(=O)c3ccc4[nH]ccc4c3)C2)cc1C (stereo not given)	0%	-4%	-9%[46.1 µM]	4.5µM*	-5%
O=C(/C=C/c1ccc([N+](=O)[O-])s1)N1CCCCC1	3%	?	8.9µM*	?	140%
N[C@@H]1C=CC=C(C(=O)O)C1	nt	nt	-4%	nt	nt
Brc1ccc(-c2csc3ncnc(-n4nnc5ccccc54)c23)cc1	?	-3%	13µM*	?	1%
SMILES	AMA1 RON2 block	AmpC detergent	Marburg entry inh	Lassa entry inh	AmpC inh no detg
FC(F)Oc1ccc(NC(=S)NNc2ccnc3cc(Cl)ccc23)cc1	48%	-8%	11µM*	?	-44%
COc1ccc(C(=O)c2c(C)oc3ccc(O)c(CN4CCOCC4)c23)cc1	-22%	-11%	21µM*	?	74%
CS(=O)(=O)N1CCc2cc(-c3csc(NC(=O)C(c4ccccc4)c4ccccc4)n3)ccc21	-4%	-10%	-20%	-22%	-26%
Cc1ccc(-n2ncc3c(N4CCC(C)CC4)ncnc32)cc1C	nt	6%	nt	9%[46.1 µM]	nt
O=C(NCc1ccccc1)c1ccc(-c2ccccc2C(F)(F)F)o1	5%	-6%	?	2.3µM*	-6%
CC(=O)c1ccc(C(=O)N(CCCN(C)C)c2nc3c(C)c(C)ccc3s2)cc1	nt	1%	nt	?	nt
CCOC(=O)SC1=N/C(=C\c2ccc(N(C)C)cc2)C(=O)S1	?	0%	-1%	?	-18%
COc1ccc(S(=O)(=O)N(C)C)cc1NC(=O)Cc1c[nH]c2ccccc12	14%	-12%	-2%[46.1 µM]	?	22µM*
CCCCCn1c(C(Cc2ccccc2)NC(=O)COC)nc2ccccc21 (stereo not given)	39%	?	7%	nt	1.3µM*
Cc1ccc(O)c(C(=O)CC(=O)c2cccc(F)c2)c1	39%	-5%	?	?	20µM*
COC(=O)CC(=O)CSc1nc2cc(C(=O)NCC(C)C)ccc2c(=O)n1CCc1ccccc1	nt	10%	nt	?	nt
Cc1ccc(OCc2ccc(C(=O)Nc3c(C)nn(Cc4c(F)c(F)c(F)c(F)c4F)c3C)o2)c([N+](=O)[O-])c1	-11%	?	16µM*	?	125%
S=C(NNc1nc(Nc2ccccc2)nc(N2CCCCC2)n1)NC1CCCCC1	27%	6%	10µM*	-6%	-52%
Cc1cc(C)cc(NC(=O)c2cccc(C(=O)Nc3cc(C)cc(C)c3)c2)c1	nt	1%	nt	-7%[46.1 µM]	nt
CN(c1ccccc1)S(=O)(=O)c1ccc(NC(=O)c2ccco2)cc1	-3%	-5%	?	?	-8%
CCOC(=O)C1=C(C)NC(C)=C(C(=O)OCC)C1C(=O)OCC(=O)N1c2ccccc2CC1C (stereo not given)	-1%	-3%	13µM*!	?	96%
COc1cccc(C(=O)N(Cc2ccc(N(C)C)cc2)Cc2ccco2)c1	nt	14%	-3%[46.1 µM]	?	nt
N/C(COc1ccccc1)=N\NS(=O)(=O)c1ccccc1	38%	1%	10%	-4%	0.16µM*
Cc1ccc(NC(=O)c2c(C)oc3ccc(O)c(CN4CCOCC4)c23)c(C)c1	nt	19%	8%[46.1 µM]	-13%[46.1 µM]	nt
O=C(CC1N=C2c3ccccc3N=C(SCC(=O)Nc3cccc(C(F)(F)F)c3)N2C1=O)NCc1cccs1 (stereo not given)	nt	8%	?	1%[46.1 µM]	nt
CCCCN1CC(COCc2ccccc2)Oc2cccc(Oc3ccc(C(C)C)cc3)c2S1(=O)=O (stereo not given)	11%	nt	nt	-3%[46.1 µM]	nt
COC(=O)c1cc(S(=O)(=O)C(C)C)c(S(C)=O)s1 (stereo not given)	4%	0%	11µM*	-2%[46.1 µM]	-17%
CCOC(=O)OC[C@H]1O[C@H](c2ccc(C(C)=O)cc2)C=C[C@@H]1Oc1ccc(-c2ccccc2)cc1	nt	nt	3%[14.2 µM]	nt	nt
C/C(=N\NC(=O)c1cccc(Br)c1)c1ccccn1	-43%	-1%	4.5µM*	?	-30%
Cc1oc2c(cc(NS(=O)(=O)c3ccc4c5c(cccc35)C(=O)N4)c3ccccc32)c1C(=O)OC(C)C	-9%	2%	-21%	?	1%
CCCCN(C)CC(O)Cn1cc(/C=C/C(=O)c2ccc(OC)c(OC)c2)c2ccccc21 (stereo not given)	nt	12%	4.5µM*	?	nt
